Source: PubChem BioAssay (NCATS)
Unmarked numbers belong to inactive results. Results filed as inconclusive are left out. Activity calls are given as the source filed them. Unless noted, calls follow the shape of the dose curve; as a rule, active = well fitted curve in the direction sought with a large enough effect; inconclusive = small, poorly fitted or top-dose-only effect, or another doubt; inactive = no such curve, though single readings can be large; an effect the other way counts as inactive or inconclusive.

Legend:
[1] = target: Cytochrome P450 1A2 (Homo sapiens) (UniProt P05177); assay: p450-cyp1a2 (AID 410; calls by dose curve; also: potency is read from the fitted curve at half-maximal effect)
Sequence of Cytochrome P450 1A2 (Homo sapiens) (P05177 whole entry, looked up): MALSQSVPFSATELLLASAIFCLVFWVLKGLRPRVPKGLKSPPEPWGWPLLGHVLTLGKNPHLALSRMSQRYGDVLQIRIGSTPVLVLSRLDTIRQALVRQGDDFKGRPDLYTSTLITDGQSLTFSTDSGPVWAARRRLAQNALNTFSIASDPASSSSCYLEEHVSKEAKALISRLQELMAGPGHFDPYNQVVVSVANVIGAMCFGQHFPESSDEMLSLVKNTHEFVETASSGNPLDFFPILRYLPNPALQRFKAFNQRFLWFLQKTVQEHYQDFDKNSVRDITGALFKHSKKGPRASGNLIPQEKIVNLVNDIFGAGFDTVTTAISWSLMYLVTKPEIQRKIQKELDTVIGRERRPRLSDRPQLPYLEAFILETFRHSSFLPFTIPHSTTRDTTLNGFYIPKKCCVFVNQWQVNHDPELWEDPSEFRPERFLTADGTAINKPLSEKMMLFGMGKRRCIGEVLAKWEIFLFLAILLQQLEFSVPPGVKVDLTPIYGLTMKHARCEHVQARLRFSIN
How it was run: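 Human CYP1A2 (20nM) demethylated Luciferin-ME at its Km (100uM) in 100mM KPO4. After 10 min compound preincubation, NADPH regeneration ran the reaction 60 min at room temperature. Luciferin was read by luminescence, normalized to 57 uM furafylline.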

[2] = NFAT Signaling Pathway (AID 444; active = well fitted curve in either direction with a large enough effect, not every such curve was filed as active;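 also: carbachol stimulus at about its EC50 of 1 µM final; % is scaled to controls: 0 for no effect and ±100 for the full control effect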); conditions: Jurkat NFAT-bla M1, carbachol, beta-lactamase ratio, 5 h; at 7.69 µM (top of the series) unless noted
How it was run: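 Jurkat cells carrying an NFAT-driven β-lactamase reporter and co-transfected muscarinic M1 receptor were treated with compound plus carbachol (1 uM final, an EC50 level) for 5 h at 37 °C. CCF4 loading followed for 1 h at RT; 460/530 nm ratio gave %activity.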

[3] = Stat Signaling Pathway (AID 446; active = well fitted curve in either direction with a large enough effect, not every such curve was filed as active;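 also: ME-180 cervical cancer cells given 40 pM IL-6 alongside compound; SIE-controlled beta-lactamase reporter measured as 460/530 nm FRET emission ratio; % is scaled to controls: 0 for no effect and ±100 for the full control effect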)
How it was run: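 Screening format detects activators and inhibitors alike: ME-180 SIE-bla cells stimulated at 40 pM IL-6 for 5 hrs with compound, then dual-emission beta-lactamase read at 405 nm excitation.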

[4] = target: Glucocorticoid receptor (Homo sapiens) (UniProt P04150); assay: GR-GFP Redistribution (AID 450;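 active = compounds whose dose series gives a full or clear partial fitted curve of increased nuclear translocation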; also: potency is read from the fitted curve at half-maximal effect); conditions: U2OS GR-GFP nuclear translocation, laser cytometry, 2 h
Sequence of Glucocorticoid receptor (Homo sapiens) (P04150 whole entry, looked up, the tested form may be a part): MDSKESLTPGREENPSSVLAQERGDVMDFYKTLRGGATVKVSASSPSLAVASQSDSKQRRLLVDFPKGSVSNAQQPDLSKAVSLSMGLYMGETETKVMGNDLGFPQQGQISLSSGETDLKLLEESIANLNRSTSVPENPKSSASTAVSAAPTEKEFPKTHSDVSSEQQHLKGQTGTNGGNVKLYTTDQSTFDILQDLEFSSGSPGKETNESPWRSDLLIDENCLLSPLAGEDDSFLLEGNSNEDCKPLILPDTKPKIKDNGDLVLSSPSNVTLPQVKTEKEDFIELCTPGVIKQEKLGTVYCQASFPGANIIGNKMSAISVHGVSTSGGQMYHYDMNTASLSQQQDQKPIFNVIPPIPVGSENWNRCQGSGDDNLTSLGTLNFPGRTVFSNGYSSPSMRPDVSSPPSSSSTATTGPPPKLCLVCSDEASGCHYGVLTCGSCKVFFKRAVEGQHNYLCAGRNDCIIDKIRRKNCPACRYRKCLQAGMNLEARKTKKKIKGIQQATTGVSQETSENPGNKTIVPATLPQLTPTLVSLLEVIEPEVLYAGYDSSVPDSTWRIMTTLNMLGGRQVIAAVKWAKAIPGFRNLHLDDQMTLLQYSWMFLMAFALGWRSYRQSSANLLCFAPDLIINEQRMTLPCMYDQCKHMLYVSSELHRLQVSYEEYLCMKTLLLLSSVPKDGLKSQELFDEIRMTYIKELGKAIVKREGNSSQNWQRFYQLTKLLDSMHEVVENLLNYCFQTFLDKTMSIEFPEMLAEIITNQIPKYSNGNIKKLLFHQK

[5] = target: Glucocorticoid receptor (Homo sapiens) (UniProt P04150); assay: GR-EFC Redistribution (AID 451; calls by dose curve; also: potency is read from the fitted curve at half-maximal effect); conditions: CHO-K1 GR-EFC translocation, beta-gal luminescence, 2 h
How it was run: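 CHO-K1 cells stably expressing nuclear-localized β-gal enzyme acceptor and GR fused C-terminally to the enzyme donor fragment; ligand-driven nuclear translocation restores β-gal by complementation. Compounds titrated up to 46 uM final, 2 h at 37 °C; luminescence read.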

[6] = target: Mitogen-activated protein kinase 10 (Mus musculus) (UniProt Q61831); assay: JNK3 AlphaScreen Assay (AID 530; active = well fitted curve in either direction with a large enough effect, not every such curve was filed as active;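 also: kinase came from lysate of stimulated human HepG2 cells; signal reports phosphorylation of biotinylated GST-cJun 1-79 at Ser73 with 10 µM ATP; % is scaled to controls: 0 for no effect and ±100 for the full control effect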)
How it was run: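 JNK3 came from HepG2 lysates pre-activated with IL-1beta and TNF-alpha and phosphorylated biotinylated GST-cJun (1-79) at 10 uM ATP, pH 7.6, room temperature. Compounds were titrated. AlphaScreen signal used anti-phospho-cJun (Ser73) antibody.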

[7] = target: 3',5'-cyclic-AMP phosphodiesterase 4B (Homo sapiens) (UniProt Q07343); assay: qHTS Assay for Inhibitors of PDE-IV (AID 607; active = well fitted activation curve with a large enough effect in the main read-out, with a control signal flat, not every such curve was filed as active; also: % of control where 0% means no effect)
Sequence of 3',5'-cyclic-AMP phosphodiesterase 4B (Homo sapiens) (Q07343 whole entry, looked up): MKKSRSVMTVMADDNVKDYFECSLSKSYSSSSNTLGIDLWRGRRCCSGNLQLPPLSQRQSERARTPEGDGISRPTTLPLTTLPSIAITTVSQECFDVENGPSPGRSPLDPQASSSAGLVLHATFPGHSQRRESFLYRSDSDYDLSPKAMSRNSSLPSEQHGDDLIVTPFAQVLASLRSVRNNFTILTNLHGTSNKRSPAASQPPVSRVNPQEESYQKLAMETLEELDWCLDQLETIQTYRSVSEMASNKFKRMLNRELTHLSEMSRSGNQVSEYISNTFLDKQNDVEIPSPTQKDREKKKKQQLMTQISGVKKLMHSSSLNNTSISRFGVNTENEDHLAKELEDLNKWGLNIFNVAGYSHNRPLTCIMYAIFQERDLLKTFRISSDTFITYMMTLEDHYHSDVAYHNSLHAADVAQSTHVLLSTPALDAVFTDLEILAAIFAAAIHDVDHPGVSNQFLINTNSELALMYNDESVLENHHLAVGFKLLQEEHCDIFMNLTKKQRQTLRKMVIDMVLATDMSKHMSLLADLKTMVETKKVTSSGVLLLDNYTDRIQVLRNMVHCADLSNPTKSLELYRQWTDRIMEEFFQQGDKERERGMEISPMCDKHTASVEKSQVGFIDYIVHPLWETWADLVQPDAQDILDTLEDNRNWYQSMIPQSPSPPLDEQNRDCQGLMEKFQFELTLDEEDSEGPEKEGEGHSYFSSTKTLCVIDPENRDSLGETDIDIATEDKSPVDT
How it was run: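 The readout is membrane depolarisation from a cAMP-sensing CNG channel, detected with a potential dye at ex 535/em 590. Cells were HEK293-derived (endogenous PDE-IV) at 1000 cells/well, titrated up to 22.9 uM final.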

[8] = target: Cytochrome P450 3A4 (Homo sapiens) (UniProt P08684); assay: qHTS Assay for Inhibitors and Substrates of Cytochrome P450 3A4 (AID 884); also: potency is read from the fitted curve at half-maximal effect; nearly all actives have a fitted effect of over 50% in size
Sequence of Cytochrome P450 3A4 (Homo sapiens) (P08684 whole entry, looked up): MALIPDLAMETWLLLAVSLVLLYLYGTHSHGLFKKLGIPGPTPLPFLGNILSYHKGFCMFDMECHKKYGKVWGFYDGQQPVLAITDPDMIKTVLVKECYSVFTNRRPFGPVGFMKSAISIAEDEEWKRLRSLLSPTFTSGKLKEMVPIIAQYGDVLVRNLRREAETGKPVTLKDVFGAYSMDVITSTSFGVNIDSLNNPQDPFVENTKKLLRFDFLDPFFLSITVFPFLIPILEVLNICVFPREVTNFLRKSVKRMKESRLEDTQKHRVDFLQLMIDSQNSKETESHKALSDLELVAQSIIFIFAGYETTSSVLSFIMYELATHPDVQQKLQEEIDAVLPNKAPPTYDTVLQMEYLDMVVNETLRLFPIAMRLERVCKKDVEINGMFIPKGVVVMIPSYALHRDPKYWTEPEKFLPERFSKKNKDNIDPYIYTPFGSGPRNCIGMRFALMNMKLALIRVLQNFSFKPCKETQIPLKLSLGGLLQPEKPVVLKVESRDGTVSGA
How it was run: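 20 nM human CYP3A4 with 25 uM Luciferin-PPXE (at KM) in 200 mM KPO4, preincubated 10 min with compound; NADPH regeneration started a 60 min RT reaction. Luciferin detected by luminescence, normalized to 57 uM ketoconazole as full inhibition.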

[9] = target: Cytochrome P450 2C19 (Homo sapiens) (UniProt P33261); assay: qHTS Assay for Inhibitors and Substrates of Cytochrome P450 2C19 (AID 899); also: nearly all actives have a fitted effect of over 60% in size; also: potency is read from the fitted curve at half-maximal effect
Sequence of Cytochrome P450 2C19 (Homo sapiens) (P33261 whole entry, looked up): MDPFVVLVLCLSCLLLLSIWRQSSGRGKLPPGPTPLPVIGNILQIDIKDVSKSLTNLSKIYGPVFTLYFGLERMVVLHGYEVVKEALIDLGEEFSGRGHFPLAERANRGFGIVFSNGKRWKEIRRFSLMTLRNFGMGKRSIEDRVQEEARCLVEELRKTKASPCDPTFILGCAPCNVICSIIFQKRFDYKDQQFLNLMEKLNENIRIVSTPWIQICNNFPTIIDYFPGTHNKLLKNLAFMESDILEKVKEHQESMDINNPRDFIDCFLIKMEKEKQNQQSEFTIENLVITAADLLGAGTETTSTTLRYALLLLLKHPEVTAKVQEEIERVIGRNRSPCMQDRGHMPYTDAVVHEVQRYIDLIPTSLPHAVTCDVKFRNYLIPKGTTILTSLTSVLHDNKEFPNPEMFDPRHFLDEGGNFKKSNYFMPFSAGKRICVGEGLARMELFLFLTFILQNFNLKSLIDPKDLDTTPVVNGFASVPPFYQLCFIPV
How it was run: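 Human CYP2C19 (5nM) with Luciferin-H EGE at 10uM (its KM) in 50mM KPO4 was preincubated with compound for 10 min at 37C. NADPH regeneration started a 60 min 37C reaction. Luciferin was read by luminescence, normalized to 57uM ketoconazole.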

[10] = target: Dual specificity protein kinase CLK4 (Homo sapiens) (UniProt Q9HAZ1); assay: qHTS Assay for Inhibitors of CDC-like Kinase 4 (Kinase-Glo Assay) (AID 1770); also: nearly all actives have a fitted effect of over 65% in size; also: potency is read from the fitted curve at half-maximal effect
Sequence of Dual specificity protein kinase CLK4 (Homo sapiens) (Q9HAZ1 whole entry, looked up): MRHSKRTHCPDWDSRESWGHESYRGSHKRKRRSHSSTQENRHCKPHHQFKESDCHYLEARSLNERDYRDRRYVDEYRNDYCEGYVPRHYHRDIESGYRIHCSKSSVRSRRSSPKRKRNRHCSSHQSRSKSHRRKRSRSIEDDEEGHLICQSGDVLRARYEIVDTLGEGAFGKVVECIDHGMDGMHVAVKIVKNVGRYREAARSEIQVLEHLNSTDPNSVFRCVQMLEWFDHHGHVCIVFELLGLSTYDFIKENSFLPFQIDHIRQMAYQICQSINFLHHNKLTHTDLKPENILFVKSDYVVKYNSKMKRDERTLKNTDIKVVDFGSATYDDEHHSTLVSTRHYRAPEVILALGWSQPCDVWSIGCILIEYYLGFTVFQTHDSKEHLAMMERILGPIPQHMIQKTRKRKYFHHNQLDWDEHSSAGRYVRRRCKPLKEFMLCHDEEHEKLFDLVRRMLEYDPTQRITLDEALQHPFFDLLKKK
How it was run: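 Inhibition was judged from remaining ATP, measured by Ultra-Glo luciferase bioluminescence after Clk4 (25 nM) had acted on RS peptide at 1 uM ATP for 4.5 hours, room temperature.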

[11] = target: Dual specificity protein kinase CLK4 (Homo sapiens) (UniProt Q9HAZ1); assay: qHTS Assay for Inhibitors of CDC-like Kinase 4 (ADP-Glo Assay) (AID 1771); also: nearly all actives have a fitted effect of over 70% in size; also: potency is read from the fitted curve at half-maximal effect
How it was run: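 Clk4 (25 nM) was incubated 1 hr at room temperature with 100 uM RS repeat peptide and 1 uM ATP in buffer with 2 mM MgCl2, 0.5 mM EGTA, 2.5 mM DTT. ADP formed was quantified by ADP-Glo luminescence.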

[12] = target: Dual specificity protein kinase CLK4 (Homo sapiens) (UniProt Q9HAZ1); assay: qHTS Assay for Inhibitors of CDC-like Kinase 4 (ADP-FP Assay) (AID 1795); also: nearly all actives have a fitted effect of over 60% in size; also: potency is read from the fitted curve at half-maximal effect
How it was run: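 Inhibition of ADP formation by 6.25 nM Clk4 is measured using 1 uM ATP and 100 uM RS repeat peptide over one hour. Produced ADP displaces a fluorescent tracer from antibody, lowering polarization.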

[13] = target: Ubiquitin carboxyl-terminal hydrolase 1 (Homo sapiens) (UniProt O94782); assay: Inhibitors of USP1/UAF1: Pilot qHTS (AID 504865);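 also: rhodamine fluorescence freed from ubiquitin-rhodamine substrate followed over time; top concentration of the series differs between compounds; % is scaled to controls: 0 for no effect and ±100 for the full control effect; nearly all actives have a fitted effect of over 35% in size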
Sequence of Ubiquitin carboxyl-terminal hydrolase 1 (Homo sapiens) (O94782 whole entry, looked up): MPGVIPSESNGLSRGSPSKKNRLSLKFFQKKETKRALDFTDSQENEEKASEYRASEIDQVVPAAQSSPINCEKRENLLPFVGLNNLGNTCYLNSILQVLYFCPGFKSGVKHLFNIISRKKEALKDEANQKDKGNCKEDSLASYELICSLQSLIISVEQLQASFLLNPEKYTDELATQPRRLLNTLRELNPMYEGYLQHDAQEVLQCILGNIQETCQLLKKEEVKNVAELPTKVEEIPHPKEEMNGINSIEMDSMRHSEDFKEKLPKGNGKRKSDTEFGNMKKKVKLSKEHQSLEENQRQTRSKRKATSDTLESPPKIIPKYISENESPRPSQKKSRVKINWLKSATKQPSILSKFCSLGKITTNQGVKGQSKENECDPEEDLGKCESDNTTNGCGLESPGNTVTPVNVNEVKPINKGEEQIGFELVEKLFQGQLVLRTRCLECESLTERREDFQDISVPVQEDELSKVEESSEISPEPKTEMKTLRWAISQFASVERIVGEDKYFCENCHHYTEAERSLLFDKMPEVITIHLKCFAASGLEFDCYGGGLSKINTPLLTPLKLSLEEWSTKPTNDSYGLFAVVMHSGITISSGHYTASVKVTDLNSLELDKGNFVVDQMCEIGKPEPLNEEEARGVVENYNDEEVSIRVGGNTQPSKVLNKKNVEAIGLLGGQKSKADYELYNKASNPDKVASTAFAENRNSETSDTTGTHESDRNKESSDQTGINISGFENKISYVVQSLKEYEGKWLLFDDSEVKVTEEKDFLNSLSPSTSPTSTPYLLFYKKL
How it was run: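 Kinetic fluorescence assay: 1nM USP1/UAF1, 15 min compound preincubation, then 150nM Ub-Rho; 480/540 nm.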

[14] = AP1 Signaling Pathway (AID 357; active = well fitted curve in either direction with a large enough effect, not every such curve was filed as active;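 also: ME-180 reporter cells stimulated with EGF at its EC50 level; % is scaled to controls: 0 for no effect and ±100 for the full control effect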); conditions: ME-180 AP-1-bla reporter, EGF-induced, beta-lactamase ratio, 5 h; at 7.69 µM (top of the series) unless noted
How it was run: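 AP-1-bla ME-180 cells, Opti-MEM + 0.5% dialyzed FBS, plated overnight 37 °C. Cpd titration + EC50 EGF, 5 h 37 °C. CCF4 2.5 h RT; ex 405, em 460/530 ratio → %activity, AC50.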

[15] = target: Cytochrome P450 3A4 (Homo sapiens) (UniProt P08684); assay: qHTS Assay for Activators of Cytochrome P450 3A4 (AID 885); also: nearly all actives have a fitted effect of over 65% in size
How it was run: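 Steps: enzyme/substrate mix dispensed; compound added, 10 min RT; NADPH regeneration solution added, 60 min RT; luciferin detection buffer stops reaction; 20 min later luminescence measured.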

[16] = target: Lysosomal acid glucosylceramidase (Homo sapiens) (UniProt P04062); assay: Glucocerebrosidase-p2 (AID 348; in the data active = potency below about 10 µM; also: potency is read from the fitted curve at half-maximal effect); conditions: purified GBA, blue fluorogenic substrate, 40 min
Sequence of Lysosomal acid glucosylceramidase (Homo sapiens) (P04062 whole entry, looked up): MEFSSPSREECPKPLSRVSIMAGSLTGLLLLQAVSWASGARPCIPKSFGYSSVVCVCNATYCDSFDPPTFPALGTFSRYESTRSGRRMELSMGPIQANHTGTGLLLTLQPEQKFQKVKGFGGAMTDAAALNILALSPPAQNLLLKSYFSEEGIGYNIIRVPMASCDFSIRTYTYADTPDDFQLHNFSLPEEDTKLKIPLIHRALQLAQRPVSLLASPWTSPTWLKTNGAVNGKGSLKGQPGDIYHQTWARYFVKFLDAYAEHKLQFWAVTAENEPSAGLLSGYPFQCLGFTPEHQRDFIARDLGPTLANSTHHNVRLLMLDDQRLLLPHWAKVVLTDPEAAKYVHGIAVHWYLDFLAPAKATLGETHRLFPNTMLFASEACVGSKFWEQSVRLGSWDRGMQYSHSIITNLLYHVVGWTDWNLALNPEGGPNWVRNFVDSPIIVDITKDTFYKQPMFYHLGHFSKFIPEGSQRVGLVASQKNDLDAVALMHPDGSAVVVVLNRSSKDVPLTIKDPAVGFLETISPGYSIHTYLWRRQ
How it was run: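 Compounds titrated from 0.6 nM upwards against 0.2 nM enzyme in pH 5.9 citric acid/KH2PO4, taurocholate, tween-20; blue fluorogenic substrate 80 uM, 40 min room temperature, stopped and read Ex 365/Em 440 for AC50.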

[17] = qHTS Assay for Identification of Small Molecule Agonists for Hypoxia Response Element Signaling Pathway (AID 914; active = well fitted activation curve with a large enough effect in the signal ratio, with a control signal flat, not every such curve was filed as active; the % refers to the signal ratio; also: % of control where 0% means no effect); conditions: ME-180 (cervical carcinoma) HRE-bla reporter, beta-lactamase ratio, CoCl2, 17 h; activation: hits give high values
How it was run: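 HRE-bla ME-180 cells, overnight plating in Opti-MEM with 0.5% dialyzed FBS; cpd titration + EC50 CoCl2, 17 h, 37 degrees Celsius; CCF4 2.5 h RT; 460/530 nm ratio; AC50.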

[18] = target: Cytochrome P450 2D6 (Homo sapiens) (UniProt P10635); assay: qHTS Assay for Inhibitors and Substrates of Cytochrome P450 2D6 (AID 891); also: potency is read from the fitted curve at half-maximal effect; nearly all actives have a fitted effect of over 60% in size
How it was run: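 Human CYP2D6 (5 nM) with 30 uM Luciferin-ME EGE (at Km) in 100 mM KPO4, compound preincubated 10 min, then NADPH regeneration system for 60 min at room temperature. Luciferin read by luminescence; normalized to 1.43 uM quinidine.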

Compound	Potency [1]	activity change, negative = inhibition [2]	outcome [3]	Potency [4]	Potency [5]	Potency [6]	Potency [7]	Potency [8]	Potency [9]	Potency [10]	Potency [11]	Potency [12]	Potency [13]	activity change, negative = inhibition [14]	outcome [15]	Potency [16]	activation [17]	Potency [18]
COc1cccc(Cn2c(=O)cnc3cnc(Nc4cccc(OC)c4)nc32)c1	3.98 µM (active)	15.4%	inactive	> 9.22 µM	> 46 µM	inactive	inactive	2 µM (active)	3.98 µM (active)	2.24 µM (active)	2.24 µM (active)	2 µM (active)	inactive	–	–	–	–	–
COCCn1c(=O)c(CCc2ccccc2)nc2cnc(OCc3ccccc3)nc21	–	4.34%	inactive	–	–	–	–	–	–	inactive	inactive	inactive	inactive	-21.6%	–	–	–	–
CN(Cc1ccco1)c1ncnc2ccc(-c3cccc(NS(C)(=O)=O)c3)cc12	0.398 µM (active)	14.3%	inactive	> 46 µM	> 46 µM	inactive	–	5.01 µM (active)	7.94 µM (active)	7.08 µM (active)	7.94 µM (active)	–	inactive	–	inactive	–	–	–
COCCn1c(=O)c(-c2cccc(C#N)c2)nc2cnc(OCc3ccccc3)nc21	12.6 µM (active)	-5.35%	–	> 9.22 µM	–	inactive	inactive	–	inactive	inactive	inactive	–	inactive	-20.4%	inactive	> 11.4 µM	–	–
N#CCCn1c(=O)c(-c2ccc(Cl)cc2)nc2cnc(N3CCOCC3)nc21	15.8 µM (active)	5.23%	inactive	> 9.22 µM	> 46 µM	inactive	inactive	–	–	inactive	inactive	–	inactive	0.155%	–	–	22.6%	–
O=c1c(CCc2ccccc2)nc2cnc(Oc3ccccc3)nc2n1C1CC1	–	-5.31%	inactive	–	–	–	–	–	–	inactive	inactive	–	inactive	-15.6%	inactive	> 11.4 µM	–	–
CN(C)c1ccc(-c2cc(N(C)Cc3ccco3)ncn2)cc1	0.316 µM (active)	3.68%	inactive	> 46 µM	–	inactive	inactive	–	–	25.1 µM (active)	31.6 µM (active)	inactive	inactive	-23.1%	inactive	–	–	7.94 µM (active)
COc1cccc(-c2ccc3ncnc(N4CCNCC4)c3c2)c1	–	11.4%	–	> 46 µM	–	inactive	–	–	3.16 µM (active)	1.78 µM (active)	2 µM (active)	–	inactive	1.7%	inactive	–	–	–
Cc1nc2cnc(N3CCN(C)CC3)nc2n(CCc2ccccc2)c1=O	10 µM (active)	-16.9%	inactive	–	–	inactive	–	–	5.01 µM (active)	inactive	inactive	inactive	inactive	0.08%	–	–	–	2.51 µM (active)
O=c1c(CCc2ccccc2)nc2cnc(N3CCNCC3)nc2n1-c1ccccc1	15.8 µM (active)	6.64%	inactive	> 9.22 µM	> 46 µM	inactive	inactive	–	–	inactive	inactive	–	–	-11.6%	–	> 11.4 µM	–	–
CCNc1ncc2nc(C)c(=O)n(CCc3ccccc3)c2n1	–	-12.8%	inactive	> 9.22 µM	> 46 µM	inactive	–	–	0.316 µM (active)	7.94 µM (active)	7.94 µM (active)	–	inactive	-15.2%	inactive	> 11.4 µM	–	–
CN(C)c1ccc(-c2nccc(NCc3cccs3)n2)cc1	–	–	inactive	> 46 µM	> 46 µM	inactive	–	–	–	8.91 µM (active)	5.62 µM (active)	–	inactive	-18.4%	inactive	–	–	0.126 µM (active)
